# Laboratory results as given in ChEMBL document CHEMBL3988442, “University of Dundee, Small-Polar-MMV Screening Library” (2021).
# The campaign covered roughly 66,000 compounds. About 960 (1.5%) showed an effect of 50% or more. Only a selection was taken, and strong results are over-represented in it overall.
# Test system: Trypanosoma brucei
# Assay: Trypanosoma brucei 72 hour study
# Format: functional, organism-based
# Set-up: scale not given: in the data most compounds retested in dose-response had high values
compound,measurement,setting,value
CCc1nnc(CN(C)CC2CCCCC2)o1,Percent Effect,"30 µM, 30.03 µM",-20.72%
Cc1cnc(C(=O)N2CCc3ncnc(C)c3CC2)cn1,Percent Effect,"30 µM, 30.03 µM",54.93%
Cc1ncnc2c1CCN(C(=O)c1cnccn1)CC2,Percent Effect,"30.3 µM, […]",17.88%
Cc1ccc(C(=O)N2CCc3ncnc(C)c3CC2)cn1,Percent Effect,"30 µM, 30.03 µM",1.33%
CCNC(=O)N(C)C1CCN(Cc2ncc(C)c(OC)c2C)CC1,Percent Effect,10 µM,-34.27%
Cc1cc(C(=O)N2CCC3(CC2)CC(c2cccnc2)C(=O)N3)no1.O=C(O)C(F)(F)F (configuration not stated),Percent Effect,"30 µM, 30.03 µM",-44.38%
Cc1ncc(CNC2CC(=O)N(CCc3ccc(F)cc3)C2)n1C (configuration not stated),Percent Effect,"30 µM, 30.03 µM",23.38%
COc1ccc(CCN2CC(NCc3ncc[nH]3)CC2=O)cc1 (configuration not stated),Percent Effect,"30 µM, 30.03 µM",64.92%
O=C1CC(NCc2ccncc2)CN1CCc1cccc(Cl)c1 (configuration not stated),Percent Effect,"30 µM, 30.03 µM",-25.97%
O=C1CC(NCc2ccccn2)CN1CCc1ccc(F)cc1 (configuration not stated),Percent Effect,"30 µM, 30.03 µM",2.338%
O=C1CC(NCc2ncc[nH]2)CN1CCc1cccc(Cl)c1 (configuration not stated),Percent Effect,"30 µM, 30.03 µM",84.65%
Cc1nc[nH]c1CNC1CC(=O)N(CCc2cccc(Cl)c2)C1 (configuration not stated),Percent Effect,"30 µM, 30.03 µM",-48.22%
CCN1CCN(C(C)CNC(=O)Nc2nc3ccccc3s2)CC1 (configuration not stated),Percent Effect,"30.3 µM, […]",21.11%
Fc1ccc(CN2CCc3ncnc(C4CC4)c3CC2)cc1.O=C(O)C(F)(F)F,Percent Effect,"30 µM, 30.03 µM",-12.14%
Cc1ccc(O)c(-c2cc(NCCO)nc3[nH]ccc23)c1,Percent Effect,"30 µM, 30.03 µM",-9.914%
CC(=O)N1[C@H](CN(C)C)C[C@@H]2CN(C(=O)c3occc3C)CC[C@@H]21.O=C(O)C(F)(F)F,Percent Effect,"30.3 µM, […]",-4.239%
O=C(O)C(F)(F)F.O=S(=O)(C1CC1)N1CCO[C@H]2[C@@H](Oc3ncccc3F)CC[C@@H]21,Percent Effect,"30.3 µM, […]",-15.89%
CC(C)c1cn(CC(=O)NC2CC(=O)N(CCc3ccccc3)C2)nn1 (configuration not stated),Percent Effect,"30.3 µM, […]",-9.844%
CCN(Cc1noc(CC(C)C)n1)Cc1ccccc1Cl,Percent Effect,"30.3 µM, […]",100%
CCN(Cc1noc(CC(C)C)n1)Cc1ccccc1C,Percent Effect,"30.3 µM, […]",13.68%
CCN(Cc1noc(CC(C)C)n1)Cc1ccccc1C(=O)O,Percent Effect,"30.3 µM, […]",12.17%
COc1cccc(CN2CCCC(c3nn(C)c4nccnc34)C2)c1.Cl (configuration not stated),Percent Effect,"30.3 µM, […]",-9.344%
Cc1cnc(CN2C[C@H]3C[C@H](Oc4ccccc4)C[C@H]3C2)cn1,Percent Effect,"30.3 µM, […]",-12.87%
Cc1nc(COCc2cnc3n2CCN(CC2CCC2)C3C)cs1.O=C(O)C(F)(F)F (configuration not stated),Percent Effect,"30 µM, 30.03 µM",77.97%
Cc1nc(COCc2cnc3n2CCN(C)C3C)cs1.O=C(O)C(F)(F)F (configuration not stated),Percent Effect,"30.3 µM, […]",14.84%
Cc1nc(COCc2cnc3n2CCN(C2CCC2)C3C)cs1.O=C(O)C(F)(F)F (configuration not stated),Percent Effect,"30 µM, 30.03 µM",-3.887%
O=C(NCc1ccco1)[C@H]1C[C@@H]2CCN(c3cccc(F)c3)C[C@H]2O1.O=C(O)C(F)(F)F,Percent Effect,"30.3 µM, […]",0.588%
COc1ccc(-c2nc(CN3CCCC(OC)C3)c(C)o2)c(F)c1 (configuration not stated),Percent Effect,"30.3 µM, […]",99.32%
CCCOC1CCCN(Cc2nc(-c3ccc(F)cc3F)oc2C)C1 (configuration not stated),Percent Effect,"30.3 µM, […]",19.33%
COCc1ncn(Cc2nc(-c3ccc(OC)cc3F)oc2C)n1,Percent Effect,"30.3 µM, […]",-22.44%
Cc1nnc(CN2C[C@H]3CC[C@@H]2CN(C2Cc4ccccc4C2)C3)o1,Percent Effect,"30 µM, 30.03 µM",19.71%
COCC1N(C(=O)c2ccco2)[C@H]2CC[C@]1(O)CC2 (some centres not stated),Percent Effect,"30.3 µM, […]",-31.26%
O=C(NCC1CC1)[C@H]1C[C@@H]2CN(S(=O)(=O)Cc3ccccc3)C[C@H]1O2,Percent Effect,"30 µM, 30.03 µM",-18.74%
O=C(NC1CCCCC1)NC1CCCc2c1cnn2CCO (configuration not stated),Percent Effect,"30 µM, 30.03 µM",61.21%
O=C(NCC1CCCCC1)NC1CCCc2c1cnn2CCO (configuration not stated),Percent Effect,"30 µM, 30.03 µM",-28.76%
O=C(NCC(F)(F)F)NC1CCCc2c1cnn2CCO (configuration not stated),Percent Effect,"30 µM, 30.03 µM",3.56%
COc1ccc(CN2CCc3ncnc(C4CC4)c3CC2)cc1.O=C(O)C(F)(F)F,Percent Effect,"30 µM, 30.03 µM",-6.255%
Cc1nc(C)n(CC2CCCCN2Cc2nc3ccccc3o2)n1 (configuration not stated),Percent Effect,"30.3 µM, […]",-29.61%
same,Percent Effect,"10 mM, 10 mM as filed; unlikely as a test dose",-25.93%
Cc1cc(N2CCCC(O)(CN(C)C)C2)c2cc3c(cc2n1)OCO3 (configuration not stated),Percent Effect,"30 µM, 30.03 µM",17.65%
Cc1cc(N2CCCC3(CN(C)C(=O)O3)C2)c2cc3c(cc2n1)OCO3 (configuration not stated),Percent Effect,"30 µM, 30.03 µM",-17.57%
Cc1cc(N2CCC(O)(CN(C)C)C2)c2cc3c(cc2n1)OCO3 (configuration not stated),Percent Effect,"30 µM, 30.03 µM",101.2%
CN(C)C[C@H]1OC[C@@H]2CCN(S(=O)(=O)c3ccc(F)cc3)C[C@@H]21.O=C(O)C(F)(F)F,Percent Effect,"30 µM, 30.03 µM",-20.07%
Cn1cncc1CN1CCC2(CC1)COCCN(S(C)(=O)=O)C2.O=C(O)C(F)(F)F,Percent Effect,"30.3 µM, […]",-5.891%
CN(C)C(=O)N1CC2(CCNCC2)c2cc(Cl)ccc21.Cl,Percent Effect,"30.3 µM, […]",-10.23%
CCOC(=O)N1CC2(CCNCC2)c2cc(Cl)ccc21.Cl,Percent Effect,"30.3 µM, […]",80.77%
CCN1C(=O)CC[C@]12CC[C@@H](NC(=O)c1ccncc1F)CC2.O=C(O)C(F)(F)F,Percent Effect,"30.3 µM, […]",5.821%
Cc1noc([C@@]23CCO[C@@H]2CCN(Cc2scnc2C)C3)n1.O=C(O)C(F)(F)F,Percent Effect,"30.3 µM, […]",7.313%
Cc1csc2c(N3CCNC(C(=O)NCc4cccnc4)C3)ncnc12 (configuration not stated),Percent Effect,"30 µM, 30.03 µM",-5.987%
CSc1nccc(N2CCC3(CCCN(Cc4ccc(F)cc4)C3)C2)n1 (configuration not stated),Percent Effect,"30.3 µM, […]",100.4%
CN1CCCC[C@@H]2[C@H]1[C@@H](c1ccccc1)CCN2C(=O)c1ccccn1,Percent Effect,"30.3 µM, […]",12.07%
COc1cc(C(=O)NC(C)c2cccs2)cc2c1OCCO2 (configuration not stated),Percent Effect,"30.3 µM, […]",6.204%
Cl.c1cnc2c(c1)cc(C1CCOCC1)n2CCN1CCOCC1,Percent Effect,"30.3 µM, […]",3.621%
Cc1cc(-c2cnc(NCc3cccnc3)nc2C(C)C)on1,Percent Effect,"30 µM, 30.03 µM",23.42%
CN(C)C(=O)COC[C@H]1CC[C@@H]2[C@@H](CCN2Cc2ccco2)O1.O=C(O)C(F)(F)F,Percent Effect,"30 µM, 30.03 µM",-23.12%
Cn1ccnc1-c1nc(NC2CCCC2)ncc1-c1cccc(F)c1,Percent Effect,"30.3 µM, […]",20.44%
Cc1ccc(N2CCCC(c3[nH]ncc3Cc3ccccc3)C2)nn1 (configuration not stated),Percent Effect,"30 µM, 30.03 µM",42.86%
CCC1CN(C(=O)c2csc3nc(-c4ccc(Cl)cc4)cn23)CCN1 (configuration not stated),Percent Effect,"30 µM, 30.03 µM",66.56%
CC(=O)N(Cc1ncc(C)o1)C1CCN(Cc2ccc(F)c(F)c2)C1 (configuration not stated),Percent Effect,"30 µM, 30.03 µM",-4.591%
CN(C)C(=O)COC[C@]12COC[C@H]1CN(Cc1ccco1)C2.O=C(O)C(F)(F)F,Percent Effect,"30.3 µM, […]",-53.67%
COc1cccc(N2Cc3nc(=O)n(C(C)C)n3C2=O)c1,Percent Effect,"30 µM, 30.03 µM",-40.88%
Cc1cccc(S(=O)(=O)N2CC[C@H]3CO[C@H](CN(C)C)[C@H]3C2)c1.O=C(O)C(F)(F)F,Percent Effect,"30 µM, 30.03 µM",25.11%
CC(C)N1CCO[C@@H]2CN(C(=O)Cc3cccs3)CC[C@@H]2C1.O=C(O)C(F)(F)F,Percent Effect,"30.3 µM, […]",-84.63%
CN(Cc1ccco1)C1COC2(CCN(Cc3nccs3)CC2)C1.O=C(O)C(F)(F)F.O=C(O)C(F)(F)F (configuration not stated),Percent Effect,"30.3 µM, […]",-7.244%
Cc1nc(CN2CCCC(C)(CO)C2)no1 (configuration not stated),Percent Effect,"30 µM, 30.03 µM",-41.91%
COc1cccc(-c2noc(-c3ccc(NCC(C)C)nc3)n2)c1OC,Percent Effect,"30 µM, 30.03 µM",3.504%
Cc1cc(C)c(CNC(=O)NCc2ccc(F)c(C)c2)c(=O)[nH]1,Percent Effect,"30.3 µM, […]",-14.44%
O=C(N[C@H]1CC[C@@]2(CCC(=O)N2CC2CC2)CC1)c1cnccn1,Percent Effect,"30.3 µM, […]",-8.587%
CN(C)c1ccc(CNC2=NCCCN2)cc1.I,Percent Effect,"30.3 µM, […]",99.22%
CC1c2ncc(Cn3cncn3)n2CCN1C(=O)c1ccsc1 (configuration not stated),Percent Effect,"30.3 µM, […]",-6.898%
Cc1ccc2c(c1)C1(CCNCC1)CN2C(=O)C(C)C,Percent Effect,"30.3 µM, […]",-10.81%
CC(C)C[C@H](N)C(=O)N1CC2(CCNCC2)c2cc(Cl)ccc21.Cl.Cl,Percent Effect,"30.3 µM, […]",46.04%
CN(C)c1ncc(C2Nc3ccccc3C3=NCCCN32)cn1.Cl (configuration not stated),Percent Effect,"30.3 µM, […]",-6.507%
COc1ccc(F)cc1-c1ccccc1CC1CNCCNC1=O.Cl (configuration not stated),Percent Effect,"30.3 µM, […]",-18.15%
c1ccc(-c2nc3c(c(NCc4n[nH]c5c4CCC5)n2)CCNC3)cc1,Percent Effect,"30 µM, 30.03 µM",50.77%
COc1ccc2c(c1)c(-c1nc(N(C)C)ncc1CN)cn2C,Percent Effect,"30.3 µM, […]",100.6%
CCNC(=O)NC[C@H]1COCc2nc3cc(OC)ccc3n21,Percent Effect,"30 µM, 30.03 µM",86.68%
O=C(O)C(F)(F)F.c1cnc(N2CCC3(CC2)CN(CC2CC2)c2ccccc23)nc1,Percent Effect,"30.3 µM, […]",99.63%
CCC(=O)Nc1ccc2c(ccn2CCOC)c1,Percent Effect,"30 µM, 30.03 µM",30.95%
Fc1ccc(N2CCCN(c3ccc(Cn4ccnc4)cn3)CC2)cc1,Percent Effect,"30 µM, 30.03 µM",-16.3%
Cc1cncc(C(=O)N2C[C@H]3CCC[C@@]3(COc3ccccn3)C2)c1.O=C(O)C(F)(F)F.O=C(O)C(F)(F)F,Percent Effect,"30 µM, 30.03 µM",53.76%
CCN1CCN2CCCN(S(=O)(=O)c3ccc(S(C)(=O)=O)cc3)C2C1=O (configuration not stated),Percent Effect,"30.3 µM, […]",30.28%
COCCNC(=O)N1CCCC1COc1ccccc1 (configuration not stated),Percent Effect,"30.3 µM, […]",-9.999%
CSc1ccc(-c2nc(CN3CCC(C(N)=O)CC3)c(C)o2)cc1,Percent Effect,"30 µM, 30.03 µM",22.66%
O=C(COC[C@@]12CCC[C@@H]1CN(C1CCC1)C2)N1CCCC1.O=C(O)C(F)(F)F,Percent Effect,"30.3 µM, […]",-61.71%
O=C1NCC2(CCCN(Cc3ccc(Cl)s3)C2)Oc2ccccc21 (configuration not stated),Percent Effect,"30 µM, 30.03 µM",12.52%
CNCc1ccc([C@@H]2CN(C)C[C@H]2C(N)=O)cc1.Cl,Percent Effect,"30.3 µM, […]",-7.095%
Cc1cccc(CNCC2COC3(CCCC3)O2)c1C (configuration not stated),Percent Effect,"30 µM, 30.03 µM",-15.5%
Cc1cccc(OCc2nnc(SCC3CCCN(C)C3)o2)c1 (configuration not stated),Percent Effect,"30.3 µM, […]",-11.54%
COC(=O)C1CN(Cc2ccn(-c3ccc(F)cc3)n2)CCO1 (configuration not stated),Percent Effect,"30 µM, 30.03 µM",-55.87%
CCC(CN1CCCC1)n1cncc1-c1cnn(-c2ccccc2)c1.Cl (configuration not stated),Percent Effect,"30.3 µM, […]",-6.567%
N#Cc1ccc(N2CCCC3(CCN(c4cccnc4)CC3)C2)cc1.O=C(O)C(F)(F)F,Percent Effect,"30.3 µM, […]",65.08%
